Records with an inconclusive call do not appear. Entries that show only a call come without a potency. A number with no mark means an inactive call. Activity calls are given as the source filed them. Calls follow the shape of the dose curve; as a rule, active = well fitted cell-killing curve with a large enough effect; inconclusive = small, poorly fitted or top-dose-only effect, or effect the other way; inactive = no such curve, though single readings can be large or run the other way.
Potency is read from the fitted curve at half-maximal effect.

The first test in a line: Viability qHTS for spleen associated tyrosine kinase inhibitor (SYKi) naive MV4-11 cells (AID 1963823). Also: nearly all actives have a fitted effect of over 40% in size. To be noted: MV4-11 AML viability, CellTiter-Glo luminescence, 72 h; series mostly up to 45 µM. The method in brief:
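qHTS, SYK inhibitor-naive MV4-11; 500 cells/well; 72 hr compound exposure, 37 C; CellTiter-Glo added, 10 min RT; luminescence read.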
With `C[C@@H]1CC(=O)Nc2cccc(-c3ccc4c(c3)c(-c3cnn(C)c3)nn4C)c2N1`, the Potency is 2.09 µM (active).

Turning to `CC(COc1ccccc1)NN` (stereo unspecified), the Potency result was “inactive”.

As for `CCCC1(CCC)CCC2(CCN(CCCN(CC)CC)C2)CC1`, the Potency was 2.35 µM (active).

A further test is described as follows: Viability qHTS for spleen associated tyrosine kinase inhibitor (SYKi) drug resistant MV4-11 cells (AID 1963824). Also: nearly all actives have a fitted effect of over 35% in size. To be noted: SYKi-resistant MV4-11 viability, CellTiter-Glo, 72 h; series mostly up to 45 µM. The method in brief: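 SYK-inhibitor-resistant MV4-11 AML cells were seeded at 500 per well onto compound and cultured 72 hours (37 °C, 5% CO2). CellTiter-Glo was then added, and after 10 min at room temperature, luminescence gave viability.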
(In general: qHTS replaces the single test concentration by a dilution series.)
Regarding `CCCCOc1cc(C(=O)OCCN(CC)CC)ccc1N`, the Potency entry is “inactive”.

Consider `O=C(CCCl)NCCc1ccccc1`, for which the Potency result is “inactive”.

For `CC1(C)S[C@@H]2[C@H](NC(=O)Cc3ccccc3)C(=O)N2[C@H]1C(=O)O` (tested in a mixture with another compound), the Potency result was “inactive”.

Take `O=C1CC2(CCCC2)CC(=O)N1CCNCC1COc2ccccc2O1` (stereo unspecified): the Potency entry is “inactive”.

Consider `Clc1cc(Cl)cc(CNc2ncncc2-c2ccc3c(c2)OCO3)c1`, for which the Potency was 9.34 µM (active).

With `COc1ccc(CCN2CCC(Nc3nc4ccccc4n3Cc3ccc(F)cc3)CC2)cc1`, the Potency is 8.41 µM (active).

`O=C(CO)[C@@H](O)[C@H](O)[C@@H](O)CO`: the Potency result was “inactive”.

Regarding `Cc1cc(O)cc2c1[C@]1(C)CC[C@H]3C(C)(C)CCC[C@]3(C)[C@H]1C2`, the viability, % of control was 59.2% [at 4.97 µM].

`NC(=O)c1ncn([C@@H]2O[C@H](CO)[C@@H](O)[C@H]2O)c1O`: the Potency entry was “inactive”.

On to `O=C1OC(CN2CCOCC2)CN1/N=C/c1ccc([N+](=O)[O-])o1` (stereo unspecified), for which the Potency is 8.41 µM (active).

Turning to `CC[C@H](CC[C@@H](C)[C@H]1CC[C@H]2[C@@H]3CC=C4C[C@@H](O)CC[C@]4(C)[C@H]3CC[C@]12C)C(C)C`, the Potency entry is “inactive”.

Turning to `CC(C)NCCCC1(C(N)=O)c2ccccc2-c2ccccc21`, the Potency result is “inactive”.

`CN(C)CCNC(=O)NC[C@H]1CC[C@@H]2[C@H](O1)c1cc(C(F)(F)F)ccc1N[C@H]2c1ccccc1`: the Potency is 0.132 µM (active).

Source of the values: PubChem BioAssay (NCATS).
